Records with an inconclusive call do not appear. Entries that show only a call come without a potency. Calls of active or inactive are those of the source. Calls come from the whole dose curve; as a rule, active = well fitted curve in the direction sought with a large enough effect; inconclusive = small, poorly fitted or top-dose-only effect, or another doubt; inactive = no such curve, though single readings can be large; an effect the other way counts as inactive or inconclusive.
Tests used:
[1] = test system: Zika virus NS2B-NS3 protease; experiment: Primary screen GU AMC qHTS for Zika virus inhibitors (AID 1347154); note: nearly all actives have a fitted effect of over 70% in size; note: potency is the fitted concentration of half-maximal effect
Procedure, shortened: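 Fluorogenic AMC-substrate cleavage by noncovalent NS2B-NS3 protease complex (25 nM, pH 8.0 Tris buffer with Tween 20) followed for 15 minutes at room temperature (~20% conversion). Percent inhibition from ex340/em450 signal change, fitted by 4-parameter Hill equation.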

[2] = test system: Zika virus NS2B-NS3 protease (unlinked complex); experiment: Primary screen GU Rhodamine qHTS for Zika virus inhibitors: Unlinked NS2B-NS3 protease assay (AID 1347159); note: nearly all actives have a fitted effect of over 60% in size
Procedure, shortened: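 Enzyme 25 nM in Tris-HCl pH 8.0 + 0.01% Tween 20; compounds up to 114 microM, 15 min RT dark; + Rhod110 substrate 1.5 microM; read t0 and 15 min; delta fluorescence → % inhibition → 4-parameter Hill fit.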

[3] = test system: Zika virus NS2B-NS3 protease (linked construct); experiment: Primary screen NINDS Rhodamine qHTS for Zika virus inhibitors (AID 1347160); note: nearly all actives have a fitted effect of over 55% in size
Procedure, shortened: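 Enzyme (25 nM, linked NS2B-NS3) was preincubated 15 min with compound in 10 mM Tris-HCl pH 8.0, 0.01% Tween 20. Rhodamine110 substrate (1.5 microM) was then added and fluorescence read at start and after 15 min.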

[4] = qHTS to identify inhibitors of the type 1 interferon - major histocompatibility complex class I in skeletal muscle: primary screen against the NCATS Mechanism Interrogation Plate v5.0 (MIPE) Libary (AID 1347411); note: nearly all actives have a fitted effect of over 65% in size; note: potency is the fitted concentration of half-maximal effect
Procedure, shortened: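 IFN-beta-driven (4 ng/ml) HLA-B-HiBit expression in CRISPR-tagged C25cl48 myoblasts; compounds 11-pt, 1:3, max 46 uM, 24 hr exposure; lytic NanoLuc complementation luminescence.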

[5] = target: Protein phosphatase 1D (Homo sapiens) (UniProt O15297); experiment: RapidFire Mass Spectrometry qHTS Assay for Modulators of WT P53-Induced Phosphatase 1 (WIP1) (AID 1347424);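 note: amount of dephosphorylated VEPPL-S-QETFS peptide product formed by WIP1; series mostly up to about 63 µM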
Protein phosphatase 1D (Homo sapiens), sequence (O15297 whole entry, looked up): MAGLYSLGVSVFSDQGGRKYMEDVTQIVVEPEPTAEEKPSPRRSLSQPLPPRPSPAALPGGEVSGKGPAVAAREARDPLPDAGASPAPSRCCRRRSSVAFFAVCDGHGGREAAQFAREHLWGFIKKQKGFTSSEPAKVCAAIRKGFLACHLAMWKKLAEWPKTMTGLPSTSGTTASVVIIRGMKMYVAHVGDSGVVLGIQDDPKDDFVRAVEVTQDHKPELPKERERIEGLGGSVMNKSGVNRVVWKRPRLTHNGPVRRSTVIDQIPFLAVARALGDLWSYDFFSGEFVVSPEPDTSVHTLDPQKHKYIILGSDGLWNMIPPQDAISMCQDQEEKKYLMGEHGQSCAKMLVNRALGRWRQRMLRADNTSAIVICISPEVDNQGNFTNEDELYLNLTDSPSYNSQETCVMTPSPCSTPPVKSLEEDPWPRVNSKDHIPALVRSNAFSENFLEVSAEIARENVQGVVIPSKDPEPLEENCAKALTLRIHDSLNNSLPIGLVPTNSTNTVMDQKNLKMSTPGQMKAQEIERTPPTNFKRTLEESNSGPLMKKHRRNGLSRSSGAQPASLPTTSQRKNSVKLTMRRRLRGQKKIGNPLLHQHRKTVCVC
Procedure, shortened: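 RapidFire mass spectrometry measured dephosphorylated peptide after 5 min room-temperature reaction of 2 uM VEPPL-pS-QETFS with 10 nM WIP1 (50 mM Tris-HCl pH 7.5, 30 mM MgCl2, 0.1 mM EGTA, BSA), following 1 hr compound preincubation; 1 uM isotope-labelled product standard.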

Row | Compound | Potency [1] | Potency [2] | Potency [3] | Potency [4] | Potency [5]
1 | NC(=O)c1ccc(N(C(N)=O)c2c(F)cccc2F)nc1-c1ccc(F)cc1F | inactive | inactive | inactive | inactive | 
2 | O=C(CCCN1CCN(c2ccc(F)cc2)CC1)NC1c2ccccc2CSc2ccccc21 (stereo not drawn) | inactive | inactive | inactive |  | inactive
3 | CCN1CCN(c2ccc(Nc3cc(N(C)C(=O)Nc4c(Cl)c(OC)cc(OC)c4Cl)ncn3)cc2)CC1 | inactive | inactive | inactive |  | 
4 | Nc1[nH]nc2nnc(-c3c(-c4ccccc4)nn4ccccc34)cc12 | inactive | inactive | inactive | inactive | 
5 | CCN(CCO)CCCOc1ccc2c(Nc3cc(CC(=O)Nc4cccc(F)c4)[nH]n3)ncnc2c1 | inactive | inactive |  | inactive | 
6 | Cc1ccc2c(c1)c1c(n2CCc2ccc(C)nc2)CCN(C)C1 | inactive | inactive | inactive |  | 
7 | C[C@@H](NC(=O)c1ncnc(N)c1Cl)c1ncc(C(=O)Nc2cc(C(F)(F)F)c(Cl)cn2)s1 | inactive | inactive | inactive |  | 
8 | CNC(=O)c1c(-c2ccc(F)cc2)oc2cc(N(CCO)S(C)(=O)=O)c(C3CC3)cc12 | 27.1 µM (active) | inactive |  | inactive | 
9 | COc1cc2nccc(Oc3ccc(NC(=O)Nc4cc(C)on4)c(Cl)c3)c2cc1OC | inactive | inactive | inactive | 13.1 µM (active) | 
10 | CC1(COc2ccc3c(c2)ncn3-c2ccc3cccc(N4CCC(N)CC4)c3n2)COC1 | inactive | inactive |  | 5.23 µM (active) | 
11 | CCCCC(F)(F)[C@@]1(O)CC[C@H]2[C@H](CC(=O)[C@@H]2CCCCCCC(=O)O)O1 | inactive | inactive | inactive | inactive | 

From PubChem BioAssay (NCATS)
